According to the supplement of paper PMC10849652:
The full data set covers some 7,900 targets. This sample favours those with a hit. About 0.6% of all pairs of compound and target were hits. Unmarked numbers belong to inactive results.

How the values were obtained:
Experiment in all cases: log2 fold change, soluble protein after heating vs DMSO (PISA); higher = thermal stabilisation; K562 cells, 10 uM, 30 min; active = over 0.2 and 3.5 SD of the protein, either way, in both replicates (recomputed)
[1] = compound: CC[C@@H]1C(=O)N(C)c2cnc(Nc3ccc(C(=O)NC4CCN(C)CC4)cc3OC)nc2N1C1CCCC1
In short: (§1)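 K562 cells at 2×10^6 cells/mL were treated with 10 μM compound for 30 min. Aliquots were heated for 3 min across 48°C-58°C, pooled, and extracted in PBS with 0.5% NP-40 at 4°C; soluble protein was the supernatant after 21,000xg for 90 min. Soluble protein was quantified by TMTpro 16plex LC-MS/MS with channel sums equalised, and reported as log2 fold change in thermal stability against DMSO controls, with values from duplicates.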

[2] = compound: CC[C@@H]1C(=O)N(C)c2cnc(Nc3ccc(C(=O)N[C@H]4CC[C@H](N5CCN(CC6CC6)CC5)CC4)cc3OC)nc2N1C(C)C [volasertib]
In short: as §1

[3] = compound: CC[C@H](C)N1C=C(C2=C(C=C(C=C21)C3=CN=C(C=C3)N4CCNCC4)C(=O)NCC5=C(C=C(NC5=O)C)C)C
In short: as §1

[4] = compound: CC[C@H](C)[C@@H](C(=O)N[C@@H]([C@@H](C)O)C(=O)N[C@@H](CC(C)C)C(=O)[C@]1(CO1)C)NC(=O)[C@H]([C@@H](C)CC)N(C)C(=O)C [epoxomicin]
In short: as §1

[5] = compound: CCn1c(C(=O)N(C2CC2)C2CC2)cc2c3c(ncn3C)c(Nc3cc(C)n(C)n3)nc21
In short: as §1

[6] = compound: CCn1cc(-c2ccnc3[nH]c(-c4cccc(CN(C)C)c4)cc23)c(-c2ccc(NC(=O)N(C)C)cc2)n1
In short: as §1

[7] = compound: CN(C)CC(=O)Nc1ccc2[nH]c(=O)c3ccccc3c2c1
In short: as §1

[8] = compound: CN(CCOC1=CC=C(C=C1)C[C@H]2C(=O)NC(=O)S2)C3=CC=CC=N3 (racemic) [rosiglitazone]
In short: as §1

[9] = compound: CN1C2=C(C3=C1C(=O)N(N=C3)CC4=CC(=CC=C4)N)SC(=C2)S(=O)C
In short: as §1

[10] = compound: CN1CCC(CNc2ccc3ncc(-c4cccc(OC(F)(F)F)c4)n3n2)CC1
In short: as §1

[11] = compound: CN1CCN(CCOc2cc(OC3CCOCC3)c3c(Nc4c(Cl)ccc5c4OCO5)ncnc3c2)CC1 [saracatinib]
In short: as §1

[12] = compound: CN1CCN(c2nc(C3=C(c4c[nH]c5ccccc45)C(=O)NC3=O)c3ccccc3n2)CC1 [sotrastaurin]
In short: as §1

[13] = compound: CN1CC[C@H](c2c(O)cc(O)c3c(=O)cc(-c4ccccc4Cl)oc23)[C@H](O)C1 [alvocidib]
In short: as §1

[14] = compound: CN1CCc2c(c3ccccc3n2Cc2ccc(C(=O)NO)cc2)C1 [Tubastatin A]
In short: as §1

[15] = compound: CNC(=O)C1=CC=CC=C1NC2=NC(=NC=C2Cl)NC3=C(C=C(C=C3)N4CCOCC4)OC
In short: as §1

[16] = compound: CNC(=O)c1ccc(Nc2ncc(C(F)(F)F)c(NCc3nccnc3N(C)S(C)(=O)=O)n2)cc1 [defactinib]
In short: as §1

[17] = compound: CNCc1ccc(-c2[nH]c3cc(F)cc4c3c2CCNC4=O)cc1 [rucaparib]
In short: as §1

[18] = compound: CNc1nc(-c2ccc3c(N)n[nH]c3c2)cc(N2C[C@@H](C(=O)NC3CCCCC3)CC[C@H]2C)n1
In short: as §1

[19] = compound: COC(=O)N[C@@H](C)CNc1nccc(-c2cn(C(C)C)nc2-c2cc(Cl)cc(NS(C)(=O)=O)c2F)n1 [encorafenib]
In short: as §1

[20] = compound: COC(=O)[C@H](CCSC)NC(=O)C1=C(C=C(C=C1)NC[C@H](CS)N)C2=CC=CC=C2
In short: as §1

Chain of UniProt O00193 (O00193 whole entry, looked up): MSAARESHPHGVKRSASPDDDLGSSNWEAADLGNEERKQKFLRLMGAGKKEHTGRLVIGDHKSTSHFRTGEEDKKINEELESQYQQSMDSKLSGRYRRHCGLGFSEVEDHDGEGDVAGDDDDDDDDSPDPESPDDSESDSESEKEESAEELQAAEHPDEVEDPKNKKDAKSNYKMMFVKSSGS
Chain of UniProt P63165 (P63165 whole entry, looked up): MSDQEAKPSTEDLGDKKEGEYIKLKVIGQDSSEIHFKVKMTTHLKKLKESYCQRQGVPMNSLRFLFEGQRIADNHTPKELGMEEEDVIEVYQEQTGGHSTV
Chain of UniProt Q96Q15 (Q96Q15 whole entry, looked up): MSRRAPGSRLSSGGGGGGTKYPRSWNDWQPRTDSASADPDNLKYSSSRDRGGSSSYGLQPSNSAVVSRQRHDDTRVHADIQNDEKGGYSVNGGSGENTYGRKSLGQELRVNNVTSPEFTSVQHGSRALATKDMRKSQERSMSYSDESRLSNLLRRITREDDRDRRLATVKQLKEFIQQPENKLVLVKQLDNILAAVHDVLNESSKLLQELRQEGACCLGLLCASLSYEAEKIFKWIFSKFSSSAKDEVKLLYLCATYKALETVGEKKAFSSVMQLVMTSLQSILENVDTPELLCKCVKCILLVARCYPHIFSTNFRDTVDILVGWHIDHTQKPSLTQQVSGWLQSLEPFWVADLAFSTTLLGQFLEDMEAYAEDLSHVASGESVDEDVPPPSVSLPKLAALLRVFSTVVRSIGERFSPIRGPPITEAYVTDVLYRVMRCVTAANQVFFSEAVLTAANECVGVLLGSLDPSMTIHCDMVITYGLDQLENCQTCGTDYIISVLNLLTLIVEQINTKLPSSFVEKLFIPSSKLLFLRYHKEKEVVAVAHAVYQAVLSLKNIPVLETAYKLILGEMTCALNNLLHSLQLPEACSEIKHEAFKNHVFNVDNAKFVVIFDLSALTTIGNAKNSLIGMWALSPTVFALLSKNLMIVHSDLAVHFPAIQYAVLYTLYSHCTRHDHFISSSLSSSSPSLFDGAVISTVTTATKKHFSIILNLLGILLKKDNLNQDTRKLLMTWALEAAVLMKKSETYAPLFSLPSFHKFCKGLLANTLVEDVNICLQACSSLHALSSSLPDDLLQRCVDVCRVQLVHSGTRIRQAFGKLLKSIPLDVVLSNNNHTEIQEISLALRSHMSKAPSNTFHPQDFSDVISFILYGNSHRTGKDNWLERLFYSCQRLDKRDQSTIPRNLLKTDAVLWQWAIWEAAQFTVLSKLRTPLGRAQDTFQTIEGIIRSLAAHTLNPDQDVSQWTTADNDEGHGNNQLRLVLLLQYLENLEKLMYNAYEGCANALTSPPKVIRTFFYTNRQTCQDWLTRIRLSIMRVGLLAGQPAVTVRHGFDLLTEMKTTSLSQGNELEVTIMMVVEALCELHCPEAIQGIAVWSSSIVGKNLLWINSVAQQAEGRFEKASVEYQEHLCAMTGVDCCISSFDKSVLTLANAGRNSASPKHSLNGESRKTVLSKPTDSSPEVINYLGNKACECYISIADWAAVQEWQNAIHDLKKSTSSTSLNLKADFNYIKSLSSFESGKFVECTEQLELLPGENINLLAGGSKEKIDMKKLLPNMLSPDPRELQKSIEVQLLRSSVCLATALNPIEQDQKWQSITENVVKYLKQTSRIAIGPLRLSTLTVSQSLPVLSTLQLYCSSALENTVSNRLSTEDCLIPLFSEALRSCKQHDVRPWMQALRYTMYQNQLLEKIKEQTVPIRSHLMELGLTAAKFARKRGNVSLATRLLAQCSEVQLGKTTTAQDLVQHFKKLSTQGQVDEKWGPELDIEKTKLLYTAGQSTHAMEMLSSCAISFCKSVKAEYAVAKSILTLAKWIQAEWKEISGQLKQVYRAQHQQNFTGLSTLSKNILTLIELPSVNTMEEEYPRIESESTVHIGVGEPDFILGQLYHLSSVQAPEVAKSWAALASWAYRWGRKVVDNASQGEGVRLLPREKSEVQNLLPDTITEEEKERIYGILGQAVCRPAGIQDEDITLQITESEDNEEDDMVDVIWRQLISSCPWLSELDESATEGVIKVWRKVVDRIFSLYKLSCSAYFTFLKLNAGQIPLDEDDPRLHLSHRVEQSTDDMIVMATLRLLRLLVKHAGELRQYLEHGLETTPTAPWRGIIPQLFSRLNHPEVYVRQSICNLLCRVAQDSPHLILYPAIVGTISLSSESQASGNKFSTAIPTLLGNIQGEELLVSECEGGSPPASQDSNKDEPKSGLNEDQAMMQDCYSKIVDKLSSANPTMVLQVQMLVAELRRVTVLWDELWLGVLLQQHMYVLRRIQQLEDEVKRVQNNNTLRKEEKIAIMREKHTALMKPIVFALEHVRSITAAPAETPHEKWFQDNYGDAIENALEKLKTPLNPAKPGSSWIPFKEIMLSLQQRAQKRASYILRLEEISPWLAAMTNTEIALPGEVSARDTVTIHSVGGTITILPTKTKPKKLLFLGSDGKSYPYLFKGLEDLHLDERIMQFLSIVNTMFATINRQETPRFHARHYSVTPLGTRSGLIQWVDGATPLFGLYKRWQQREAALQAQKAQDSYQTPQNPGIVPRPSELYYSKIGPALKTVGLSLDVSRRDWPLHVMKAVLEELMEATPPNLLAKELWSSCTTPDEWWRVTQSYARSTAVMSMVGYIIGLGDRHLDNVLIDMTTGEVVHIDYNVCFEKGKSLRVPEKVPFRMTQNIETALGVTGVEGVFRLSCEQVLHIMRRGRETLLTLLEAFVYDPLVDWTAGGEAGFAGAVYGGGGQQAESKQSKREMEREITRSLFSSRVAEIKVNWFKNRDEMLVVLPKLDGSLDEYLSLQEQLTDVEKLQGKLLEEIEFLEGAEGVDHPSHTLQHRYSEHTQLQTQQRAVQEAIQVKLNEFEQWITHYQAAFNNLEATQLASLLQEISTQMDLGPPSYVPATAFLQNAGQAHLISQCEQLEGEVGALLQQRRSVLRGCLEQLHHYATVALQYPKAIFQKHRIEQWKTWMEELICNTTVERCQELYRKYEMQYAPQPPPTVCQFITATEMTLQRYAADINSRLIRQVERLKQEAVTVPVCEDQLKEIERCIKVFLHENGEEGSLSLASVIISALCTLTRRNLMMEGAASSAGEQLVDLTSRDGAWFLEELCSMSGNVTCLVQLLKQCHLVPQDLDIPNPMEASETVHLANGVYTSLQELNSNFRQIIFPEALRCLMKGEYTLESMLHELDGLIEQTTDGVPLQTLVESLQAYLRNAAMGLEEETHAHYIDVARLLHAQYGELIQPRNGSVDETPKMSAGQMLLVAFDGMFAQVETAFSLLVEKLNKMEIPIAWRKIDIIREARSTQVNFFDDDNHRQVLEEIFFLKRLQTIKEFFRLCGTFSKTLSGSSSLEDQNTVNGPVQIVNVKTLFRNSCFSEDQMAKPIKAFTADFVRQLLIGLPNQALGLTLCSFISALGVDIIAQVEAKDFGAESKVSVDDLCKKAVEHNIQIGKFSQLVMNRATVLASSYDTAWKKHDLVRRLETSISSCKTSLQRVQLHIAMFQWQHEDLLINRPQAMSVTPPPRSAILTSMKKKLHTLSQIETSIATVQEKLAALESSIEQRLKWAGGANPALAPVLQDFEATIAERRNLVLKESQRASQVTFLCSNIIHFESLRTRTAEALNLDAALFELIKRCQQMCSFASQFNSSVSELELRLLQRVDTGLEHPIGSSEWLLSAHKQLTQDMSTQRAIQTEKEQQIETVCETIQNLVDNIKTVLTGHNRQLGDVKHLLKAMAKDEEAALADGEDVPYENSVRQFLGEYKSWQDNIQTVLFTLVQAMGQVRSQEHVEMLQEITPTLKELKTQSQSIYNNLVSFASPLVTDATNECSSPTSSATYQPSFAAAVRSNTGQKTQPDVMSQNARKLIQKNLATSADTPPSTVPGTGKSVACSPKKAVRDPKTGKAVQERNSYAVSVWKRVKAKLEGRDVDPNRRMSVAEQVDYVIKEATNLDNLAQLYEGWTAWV
Chain of UniProt P27105 (P27105 whole entry, looked up): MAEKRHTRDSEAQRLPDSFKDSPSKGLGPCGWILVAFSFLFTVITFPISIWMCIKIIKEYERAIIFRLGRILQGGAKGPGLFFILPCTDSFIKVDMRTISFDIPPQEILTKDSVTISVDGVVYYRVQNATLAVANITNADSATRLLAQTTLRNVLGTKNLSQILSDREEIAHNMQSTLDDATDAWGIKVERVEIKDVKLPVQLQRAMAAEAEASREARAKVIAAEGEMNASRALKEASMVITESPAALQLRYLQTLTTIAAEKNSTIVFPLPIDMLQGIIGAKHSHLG
Chain of UniProt O15400 (O15400 whole entry, looked up): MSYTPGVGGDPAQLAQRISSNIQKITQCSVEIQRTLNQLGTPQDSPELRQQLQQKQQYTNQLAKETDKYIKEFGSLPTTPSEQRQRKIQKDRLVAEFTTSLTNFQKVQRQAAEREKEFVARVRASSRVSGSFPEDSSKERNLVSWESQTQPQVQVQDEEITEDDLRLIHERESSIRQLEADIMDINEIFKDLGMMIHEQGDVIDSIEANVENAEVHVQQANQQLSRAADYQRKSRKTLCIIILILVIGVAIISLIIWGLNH
Chain of UniProt Q96DW6 (Q96DW6 whole entry, looked up): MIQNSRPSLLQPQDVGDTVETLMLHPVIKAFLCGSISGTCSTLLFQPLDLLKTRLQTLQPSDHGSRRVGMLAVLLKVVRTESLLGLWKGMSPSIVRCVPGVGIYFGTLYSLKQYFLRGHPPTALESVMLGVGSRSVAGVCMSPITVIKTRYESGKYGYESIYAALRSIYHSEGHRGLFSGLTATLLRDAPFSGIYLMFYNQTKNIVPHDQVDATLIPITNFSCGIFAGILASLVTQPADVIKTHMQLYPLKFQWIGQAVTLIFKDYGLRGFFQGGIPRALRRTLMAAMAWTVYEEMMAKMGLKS
Chain of UniProt Q16594 (Q16594 whole entry, looked up): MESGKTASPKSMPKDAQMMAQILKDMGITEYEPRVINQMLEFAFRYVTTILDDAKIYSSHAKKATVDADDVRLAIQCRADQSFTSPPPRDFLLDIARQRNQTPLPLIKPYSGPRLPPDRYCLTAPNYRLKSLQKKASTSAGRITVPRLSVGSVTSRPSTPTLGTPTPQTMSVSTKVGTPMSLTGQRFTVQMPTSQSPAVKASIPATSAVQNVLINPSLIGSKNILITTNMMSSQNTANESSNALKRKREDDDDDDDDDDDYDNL

Target	log2 fold change [1]	log2 fold change [2]	log2 fold change [3]	log2 fold change [4]	log2 fold change [5]	log2 fold change [6]	log2 fold change [7]	log2 fold change [8]	log2 fold change [9]	log2 fold change [10]	log2 fold change [11]	log2 fold change [12]	log2 fold change [13]	log2 fold change [14]	log2 fold change [15]	log2 fold change [16]	log2 fold change [17]	log2 fold change [18]	log2 fold change [19]	log2 fold change [20]
SMAP (UniProt O00193)	-0.024	0.023	-0.043	0.06	-0.02	0.014	-0.011	-0.038	-0.088	-0.045	-0.035	0.016	-0.015	0.016	-0.069	-0.001	-0.064	0.009	-0.054	0.013
SMAP2 (UniProt Q8WU79)	-0.054	-0.3 (active)	0.131	0.056	-0.015	-0.009	0.008	0.073	-0.021	0.015	-0.047	-0.052	-0.057	0.029	0.107	-0.12	0.114	-0.026	0.087	-0.043
STX7 (UniProt O15400)	-0.021	0.057	-0.03	-0.008	0.032	0.094	-0.006	-0.004	0.005	-0.116	0.063	0.026	-0.001	-0.036	0.013	-0.033	0.028	-0.014	-0.039	-0.02
SUMO1 (UniProt P63165)	0.034	-0.035	-0.046	-0.011	0.088	0.015	0.021	0.002	0.038	0.007	-0.112	0.011	0.12	-0.073	0.022	-0.067	0.056	-0.09	-0.029	0.028
SRPRA (UniProt P08240)	-0.116	-0.107	0.007	0.02	-0.07	-0.036	0.032	-0.002	-0.055	0.009	-0.001	-0.006	-0.014	-0.007	0.033	0.022	0.116	0.06	0.019	-0.044
TBC1D10B (UniProt Q4KMP7)	-0.108	-0.114	0.025	0.019	0.022	0.004	-0.005	0.015	-0.053	-0.185	-0.025	-0.036	-0.036	0.001	-0.015	-0.008	0.094	0.009	0.048	-0.023
SLC4A2 (UniProt P04920)	0.039	-0.071	-0.044	0.029	-0.021	-0.028	0.022	0.066	0.035	-0.018	0.003	-0.029	-0.174	0.066	-0.006	0.028	0.064	0.008	0.085	-0.067
SRP72 (UniProt O76094)	-0.093	-0.518	0.119	0.001	-0.104	-0.034	0.03	0.047	0.119	-0.168	-0.102	-0.181	0.069	0.119	0.04	-0.035	0.184	0.055	0.155	-0.134
SMG1 (UniProt Q96Q15)	-0.137	-0.391 (active)	0.158	0.024	0.002	0.05	0.046	-0.003	0.129	-0.02	-0.039	0.041	-0.085	0.014	0.042	0	0.025	-0.12	0.023	0.017
SLC25A38 (UniProt Q96DW6)	0.013	0.009	-0.002	-0.025	0.048	0	-0.02	-0.028	-0.017	-0.048	0.076	-0.027	-0.117	-0.035	-0.015	0.046	-0.002	0.026	0.016	-0.057
TAF9 (UniProt Q16594)	-0.028	0.095	-0.029	0.12	0.025	0.034	-0.021	-0.001	0.061	0.077	0.076	0.021	0.142	-0.023	-0.1	0.016	-0.019	-0.065	-0.048	0.103
STOM (UniProt P27105)	0.087	0.096	-0.08	-0.006	0.009	-0.164	-0.057	-0.065	0.085	0.317 (active)	-0.015	0.039	0.169	0.016	-0.019	0.068	0.006	-0.03	0.016	0.002
SULT1A1 (UniProt P50225)	-0.159	-0.445 (active)	0.091	0.026	-0.056	-0.106	0.105	0.025	0.072	-0.208	0.052	-0.03	-0.061	-0.004	0.105	-0.214	-0.048	0.05	0.084	-0.125
SLC25A42 (UniProt Q86VD7)	-0.025	0.039	-0.028	0	0.019	0.002	-0.021	0.025	0.022	0.022	0.105	0.023	0	-0.032	0.005	0.101	0.021	0.035	-0.067	0.083
SUCLA2 (UniProt Q9P2R7)	0.013	-0.105	0.052	0.016	0.01	-0.049	0.018	0.065	-0.071	-0.05	-0.013	0.03	0.011	0.024	0.011	-0.037	-0.029	-0.048	0.021	-0.008
